The text below walks through data of PubChem BioAssay (NCATS).

Activity calls are given as the source filed them. Calls come from the whole dose curve; as a rule, active = well fitted curve in the direction sought with a large enough effect; inconclusive = small, poorly fitted or top-dose-only effect, or effect the other way, or another doubt; inactive = no such curve, though single readings can be large or run the other way.

A short description of the assay: qHTS for inhibitors of adenylyl cyclases using a fission yeast platform: a pilot screen against the NCATS LOPAC library (AID 1347410). The conditions noted are these: S. pombe CHP2027, fbp1-GFP fluorescence, 18 h, yeast expressing mammalian AC9 and human GNAS; series mostly up to 57.5 µM. In outline: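 Inhibition of GNAS-stimulated AC9 activity in S. pombe was inferred from derepression of a PKA-repressed fbp1-GFP reporter, measured as cytometric fluorescence after 18 h at 30C with compounds at up to 57 µM.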
On the technique in general: Quantitative high-throughput screening tests each substance at several concentrations.
Consider `O=c1ccc2ccc(O)c(O)c2o1`, for which the molecule was called inactive.
On to `O=C1NC(=O)C(c2ccccc2[N+](=O)[O-])=C1Nc1ccc(O)c(Cl)c1`, for which the outcome was inactive.
On to `NC(=NCc1ccccc1)NC(=O)c1nc(Cl)c(N)nc1N`, for which the molecule was classed as inactive.
To `CN(C)CCCC1(c2ccc(F)cc2)OCc2cc(C#N)ccc21` (configuration not stated) belongs “inactive”.
For the molecule `CC(C)c1ccc2c(c1)c(SC(C)(C)C)c(CC(C)(C)C(=O)O)n2Cc1ccc(Cl)cc1`, the result was inactive.
Regarding `NCCCCNCCCN`, the molecule was called inactive.
Turning to `Cc1cccc(C#Cc2ccccc2)n1`, the molecule was called inactive.
To `O=C1c2ccccc2-c2n[nH]c3cccc1c23` belongs “inactive”; to `Oc1ccc2ccccc2c1SSc1c(O)ccc2ccccc12`, “inactive”.
The same measure for `C[C@H](Cc1ccc(O)c(O)c1)[C@@H](C)Cc1ccc(O)c(O)c1`: “inactive”; for `O=C(CCc1ccc(O)cc1)c1c(O)cc(O)cc1O`: “inactive”; for `CC1(C)C(=O)N(CCN2CCC(C(=O)c3ccc(F)cc3)CC2)c2ccccc21`: “inactive”.
